According to PubChem BioAssay AID1159580 (chemical genetic matrix, 2015):
“And” between values parts separate entries of the source, which are not always exact repeats. Identical values can stand only once. The campaign covered roughly 5,500 compounds. About 2,000 (36%) were called active. About 18% were inconclusive and are not listed. No stated cut-off is given here; in the data, active means normalized growth mostly below about 0.91 (no sharp cut-off); inconclusive means no clear call, values can overlap the other calls; inactive means mostly above about 0.92. The list shows a part of the results.

Experiment: chemical genetic growth profiling, strain panel (AID 1159580);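 further: tested at 20 µM; growth read once vehicle control cultures reached saturation at 30 °C; 1 = growth at the plate median or of vehicle wells; lower values mean less growth of the strain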
Settings: S. cerevisiae deletion strains, growth OD

Measured: normalized growth

CCN(CC)CCOC(=O)C1(C2CCCCC2)CCCCC1
active: locus YAL013W, strain DEP1, active compounds read low 0.892
inactive: locus YAL021C, strain ccr4, active compounds read low 0.925 | locus YAL026C, strain drs2, active compounds read low 0.97 | locus YAL030W, strain snc1, active compounds read low 0.985 | locus YAL040C, strain CLN3, active compounds read low 1.01 | locus YBL061C, strain skt5, active compounds read low 0.99 | locus YBR009C, strain hhf1, active compounds read low 0.97 | locus YBR021W, strain FUR4, active compounds read low 0.862 | locus YBR023C, strain chs3, active compounds read low 0.972 | locus YBR171W, strain sec66, active compounds read low 0.987 | locus YBR229C, strain ROT2, active compounds read low 1.01 | locus YBR231C, strain swc5, active compounds read low 0.998 | locus YBR279W, strain paf1, active compounds read low 0.973 | locus YCL011C, strain gbp2, active compounds read low 0.928 | locus YCL016C, strain dcc1, active compounds read low 0.95 | locus YCL029C, strain bik1, active compounds read low 0.99 | locus YCL061C, strain MRC1 (second series), active compounds read low 0.998 | locus YCL069W, strain vba3, active compounds read low 0.996 | locus YCR088W, strain abp1, active compounds read low 0.988 | locus YDL005C, strain med2, active compounds read low 0.985 | locus YDL035C, strain GPR1, active compounds read low 1.02 | locus YDL040C, strain nat1, active compounds read low 0.99 | locus YDL074C, strain BRE1, active compounds read low 0.965 | locus YDL101C, strain DUN1, active compounds read low 0.998 | locus YDL134C, strain PPH21, active compounds read low 1.02 | locus YDL185W, strain tfp1, active compounds read low 1 | locus YDL192W, strain arf1, active compounds read low 0.985 | locus YDR001C, strain nth1, active compounds read low 0.979 | locus YDR069C, strain doa4, active compounds read low 0.983 | locus YDR101C, strain arx1, active compounds read low 0.995 | locus YDR137W, strain rgp1, active compounds read low 1.08 | locus YDR150W, strain NUM1, active compounds read low 1.01 and 0.995 | locus YDR159W, strain sac3, active compounds read low 0.945 | locus YDR162C, strain NBP2, active compounds read low 1.01 | locus YDR195W, strain ref2 0.994 | locus YDR297W, strain sur2, active compounds read low 0.99 | locus YDR318W, strain mcm21, active compounds read low 0.972 | locus YDR334W, strain swr1, active compounds read low 0.98 | locus YDR335W, strain msn5, active compounds read low 0.981 | locus YDR363W, strain ESC2, active compounds read low 0.971 | locus YDR388W, active compounds read low 0.982 | locus YDR392W, strain spt3, active compounds read low 0.875 | locus YDR502C, strain sam2, active compounds read low 0.956 | locus YEL003W, strain gim4, active compounds read low 0.987 | locus YEL037C, strain rad23, active compounds read low 0.983 | locus YEL061C, strain CIN8 (second series), active compounds read low 0.978 | locus YEL061C, strain CIN8, active compounds read low 1 | locus YER002W, strain NOP16, active compounds read low 1.02 | locus YER015W, strain faa2, active compounds read low 0.944 | locus YER016W, strain bim1, active compounds read low 0.969 | locus YER110C, active compounds read low 0.988 | locus YER111C, strain swi4, active compounds read low 0.993 | locus YER155C, strain BEM2 (second series), active compounds read low 0.976 | locus YER155C, strain BEM2, active compounds read low 1.01 | locus YER167W, strain BCK2, active compounds read low 1.01 | locus YFR010W, strain ubp6, active compounds read low 0.972 | locus YGL078C, strain dbp3, active compounds read low 0.983 | locus YGL086W, strain mad1, active compounds read low 0.971 | locus YGL167C, strain pmr1, active compounds read low 0.985 | locus YGL173C, strain kem1, active compounds read low 1 | locus YGL227W, strain vid30, active compounds read low 0.974 | locus YGL240W, strain doc1, active compounds read low 0.984 | locus YGL248W, strain PDE1, active compounds read low 0.991 | locus YGL253W, strain hxk2, active compounds read low 0.985 | locus YGR078C, strain PAC10, active compounds read low 0.972 and 1.05 | locus YGR135W, strain pre9, active compounds read low 0.921 | locus YGR252W, strain gcn5, active compounds read low 0.889 | locus YHR013C, strain ard1, active compounds read low 0.944 | locus YHR027C, strain rpn1, active compounds read low 0.968 | locus YHR030C, strain SLT2, active compounds read low 1 and 1.05 | locus YHR079C, strain IRE1 (second series), active compounds read low 0.982 | locus YHR079C, strain IRE1, active compounds read low 1.02 | locus YHR094C, strain hxt1, active compounds read low 0.992 | locus YHR129C, strain ARP1, active compounds read low 1 | locus YHR142W, strain chs7, active compounds read low 0.987 | locus YHR200W, strain rpn10, active compounds read low 0.986 | locus YIL066C, strain RNR3, active compounds read low 1.01 | locus YIL073C, strain SPO22, active compounds read low 0.997 | locus YIL125W, strain kgd1, active compounds read low 0.99 | locus YIR030C, strain dcg1, active compounds read low 0.997 | locus YJL092W, strain hpr5, active compounds read low 0.969 | locus YJL095W, strain BCK1 (second series), active compounds read low 0.978 | locus YJL095W, strain BCK1, active compounds read low 0.929 and 1.04 | locus YJL115W, strain asf1, active compounds read low 0.983 | locus YJL129C, strain trk1, active compounds read low 0.98 | locus YJL134W, strain LCB3, active compounds read low 1.01 | locus YJL154C, strain vps35, active compounds read low 0.982 | locus YJL164C, strain tpk1, active compounds read low 0.951 | locus YJL166W, strain qcr8, active compounds read low 1 | locus YJL168C, strain set2, active compounds read low 0.981 | locus YJL187C, strain SWE1 (second series), active compounds read low 0.974 | locus YJR043C, strain POL32, active compounds read low 1.06 | locus YJR066W, strain TOR1, active compounds read low 0.951 | locus YJR075W, strain HOC1, active compounds read low 0.952 and 0.974 | locus YKL009W, strain mrt4, active compounds read low 0.971 | locus YKL068W, active compounds read low 0.992 | locus YKL085W, strain MDH1 (second series), active compounds read low 0.963 | locus YKL085W, strain MDH1, active compounds read low 0.963 | locus YKL160W, strain elf1, active compounds read low 1.01 | locus YKR001C, strain vps1, active compounds read low 1 | locus YKR026C, strain gcn3, active compounds read low 0.982 | locus YKR091W, strain srl3, active compounds read low 0.978 | locus YLL001W, strain dnm1, active compounds read low 0.998 | locus YLL026W, active compounds read low 0.997 | locus YLL041C, strain sdh2, active compounds read low 0.987 | locus YLR027C, strain aat2, active compounds read low 0.994 | locus YLR039C, strain RIC1, active compounds read low 1.3 | locus YLR058C, strain SHM2, active compounds read low 0.985 | locus YLR102C, strain apc9, active compounds read low 0.987 | locus YLR113W, strain HOG1, active compounds read low 1.05 | locus YLR221C, strain rsa3, active compounds read low 0.952 | locus YLR258W, strain gsy2, active compounds read low 0.955 | locus YLR262C, strain YPT6 (second series), active compounds read low 1.04 | locus YLR262C, strain YPT6, active compounds read low 1.25 | locus YLR268W, strain sec22, active compounds read low 0.965 | locus YLR320W, strain mms22, active compounds read low 0.93 | locus YLR330W, strain CHS5, active compounds read low 0.999 | locus YLR342W, strain FKS1 (second series), active compounds read low 0.905 | locus YLR342W, strain FKS1, active compounds read low 0.983 | locus YLR357W, strain rsc2, active compounds read low 0.965 | locus YLR370C, strain arc18, active compounds read low 0.979 | locus YLR371W, strain rom2, active compounds read low 0.973 | locus YLR384C, strain iki3, active compounds read low 0.993 | locus YLR418C, strain cdc73, active compounds read low 0.847 | locus YML016C, strain PPZ1, active compounds read low 0.997 | locus YML032C, strain rad52, active compounds read low 0.966 | locus YML120C, strain ndi1, active compounds read low 0.985 | locus YML124C, strain tub3, active compounds read low 0.984 | locus YMR058W, strain fet3, active compounds read low 0.983 | locus YMR078C, strain ctf18, active compounds read low 0.978 | locus YMR125W, strain sto1, active compounds read low 0.946 | locus YMR129W, active compounds read low 0.972 | locus YMR205C, strain PFK2, active compounds read low 0.985 | locus YMR223W, strain ubp8, active compounds read low 0.932 | locus YMR231W, strain pep5, active compounds read low 0.985 | locus YMR263W, strain SAP30, active compounds read low 0.984 and 1 | locus YMR307W, strain GAS1, active compounds read low 1.23 and 1.02 | locus YNL067W, strain RPL9B, active compounds read low 0.979 | locus YNL071W, strain lat1, active compounds read low 0.951 | locus YNL128W, strain TEP1, active compounds read low 1.02 | locus YNL153C, strain GIM3, active compounds read low 0.966 and 0.991 | locus YNL175C, strain NOP13, active compounds read low 1.02 | locus YNL183C, strain NPR1, active compounds read low 0.995 | locus YNL197C, strain WHI3, active compounds read low 1.06 | locus YNL209W, strain ssb2, active compounds read low 0.947 | locus YNL224C, strain SQS1, active compounds read low 1.01 | locus YNL233W, strain BNI4, active compounds read low 0.962 | locus YNL248C, strain rpa49, active compounds read low 0.948 | locus YNL250W, strain rad50, active compounds read low 0.979 | locus YNL271C, strain bni1, active compounds read low 0.973 | locus YNL298W, strain CLA4, active compounds read low 1 | locus YNL307C, strain MCK1, active compounds read low 0.968 | locus YNL322C, strain KRE1 (second series), active compounds read low 0.979 | locus YNR049C, strain mso1, active compounds read low 0.979 | locus YNR052C, strain pop2, active compounds read low 0.961 | locus YOL012C, strain htz1 0.807 | locus YOL147C, strain pex11, active compounds read low 0.99 | locus YOR001W, strain rrp6, active compounds read low 1.01 | locus YOR061W, strain CKA2, active compounds read low 1 | locus YOR069W, strain VPS5, active compounds read low 0.994 | locus YOR070C, strain gyp1, active compounds read low 0.968 | locus YOR080W, strain dia2, active compounds read low 0.982 | locus YOR083W, strain WHI5 (second series), active compounds read low 1.02 | locus YOR083W, strain WHI5, active compounds read low 0.965 | locus YOR106W, strain vam3, active compounds read low 1 | locus YOR136W, strain idh2, active compounds read low 0.998 | locus YOR144C, strain elg1, active compounds read low 0.997 | locus YOR184W, strain ser1, active compounds read low 0.992 | locus YOR231W, strain MKK1, active compounds read low 1.04 | locus YOR265W, strain rbl2, active compounds read low 0.991 | locus YOR270C, strain vph1, active compounds read low 0.85 | locus YOR290C, strain snf2, active compounds read low 0.939 | locus YOR316C, strain cot1, active compounds read low 0.992 | locus YPL051W, strain arl3, active compounds read low 0.984 | locus YPL055C, strain LGE1, active compounds read low 0.986 | locus YPL078C, strain atp4, active compounds read low 1.01 | locus YPL106C, strain sse1, active compounds read low 0.939 | locus YPL240C, strain hsp82, active compounds read low 0.984 | locus YPL241C, strain CIN2, active compounds read low 0.998 | locus YPL256C, strain CLN2, active compounds read low 1.05 | locus YPR119W, strain clb2, active compounds read low 0.99 | locus YPR141C, strain kar3, active compounds read low 0.993 | locus YPR163C, strain tif3, active compounds read low 0.988 | locus YPR167C, strain met16, active compounds read low 0.983 | strain wtn01, active compounds read low 0.957
